Measurements as given in the supplement of paper PMC6555819.

Tests used:
Experiment in all cases: PBM binding z-score (relative to random genomic background probes); higher = stronger binding; sequences stand for … in GC…GCGATTGACAGCGTAGAATGAAGG
[1] = test system: FXR:RXRa (NR concentration 270 nM, RXRa partner concentration 90 nM)
How it was run: (§1)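 For binding z-scores, the reference was random background probes on custom Agilent 4×180K protein-binding microarrays. These arrays were incubated 1 h with ligand-free nuclear receptor dimers in PBS pH 7.4, 2% milk, 0.02% Triton X-100, 1 mM DTT, 0.2 mg/mL BSA and 0.4 mg/ml salmon testes DNA. Fluorescence was scanned after antibody detection of each partner (one per run) and regression-normalized.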

[2] = test system: LXRa:RXRa (NR concentration 270 nM, RXRa partner concentration 90 nM)
How it was run: as §1

[3] = test system: LXRa homodimer (NR concentration 270 nM)
How it was run: as §1

[4] = test system: LXRb:RXRa (NR concentration 270 nM, RXRa partner concentration 90 nM)
How it was run: as §1

[5] = test system: LXRb homodimer (NR concentration 270 nM)
How it was run: as §1

[6] = test system: PPARa:RXRa (NR concentration 270 nM, RXRa partner concentration 90 nM)
How it was run: as §1

[7] = test system: PPARg:RXRa (NR concentration 180 nM, RXRa partner concentration 90 nM)
How it was run: as §1

[8] = test system: PPARg:RXRa 270nM:90nM, anti-RXR (NR concentration 270 nM, RXRa partner concentration 90 nM)
How it was run: as §1

[9] = test system: PPARg:RXRa 30nM:10nM, anti-RXR (NR concentration 30 nM, RXRa partner concentration 10 nM)
How it was run: as §1

[10] = test system: PPARg:RXRa 90nM:30nM, anti-RXR (NR concentration 90 nM, RXRa partner concentration 30 nM)
How it was run: as §1

[11] = test system: PPARg:RXRa DBDmut IVT, anti-RXR (DBD mutation: RXRa K156A/R161A, NR concentration 270 nM, RXRa partner concentration 90 nM)
How it was run: as §1

[12] = test system: PPARg:RXRa IVT, anti-PPARg (NR concentration 270 nM, RXRa partner concentration 90 nM)
How it was run: as §1

[13] = test system: PPARg DBDmut:RXRa IVT, anti-PPARg (DBD mutation: PPARg1 K132A/R137A, NR concentration 270 nM, RXRa partner concentration 90 nM)
How it was run: as §1

[14] = test system: PPARg DBDmut IVT, anti-PPARg (DBD mutation: PPARg1 K132A/R137A, NR concentration 270 nM)
How it was run: as §1

[15] = test system: PPARg homodimer (NR concentration 180 nM)
How it was run: as §1

[16] = test system: PXR:RXRa (NR concentration 270 nM, RXRa partner concentration 90 nM)
How it was run: as §1

[17] = test system: PXR homodimer (NR concentration 270 nM)
How it was run: as §1

[18] = test system: RARa:RXR (NR concentration 270 nM, RXRa partner concentration 90 nM)
How it was run: as §1

[19] = test system: RARa homodimer (NR concentration 270 nM)
How it was run: as §1

[20] = test system: RARb:RXRa (NR concentration 270 nM, RXRa partner concentration 90 nM)
How it was run: as §1

Row | Sequence | PBM binding z-score [1] | PBM binding z-score [2] | PBM binding z-score [3] | PBM binding z-score [4] | PBM binding z-score [5] | PBM binding z-score [6] | PBM binding z-score [7] | PBM binding z-score [8] | PBM binding z-score [9] | PBM binding z-score [10] | PBM binding z-score [11] | PBM binding z-score [12] | PBM binding z-score [13] | PBM binding z-score [14] | PBM binding z-score [15] | PBM binding z-score [16] | PBM binding z-score [17] | PBM binding z-score [18] | PBM binding z-score [19] | PBM binding z-score [20]
1 | CTCGAAAGGACGTGCTCAGGTGAGTATACCAAAC | 0.0322 | -0.223 | -0.388 | -0.196 | -0.277 | -0.124 | 0.136 | -0.268 | -0.294 | -0.148 | -0.218 | -0.388 | -0.653 | -0.179 | -0.0329 | -0.345 | -0.1 | 0.0274 | -0.22 | 0.749
2 | TAGCGTAGGTCATTGGGCCAGTATAGTACGCATC | 4.93 | 3.92 | 0.617 | 2.84 | 0.375 | 4.15 | 3.75 | 3.91 | 1.25 | 2.52 | 1.8 | 3.26 | 0.193 | -0.343 | 1.85 | 2.07 | -0.335 | 2.36 | -0.0783 | 3.74
3 | CAAACTTGGTCAAGAGGTCAAAGTCCGCTTCCCG | 5.72 | 5.27 | 5.52 | 5.04 | 1.18 | 5.37 | 4.2 | 5.18 | 2.94 | 4.56 | 2.35 | 3.8 | 0.805 | 0.619 | 2.46 | 5.73 | 1.66 | 6.15 | 1.11 | 4.47
4 | CCTCACGGGTCACGAGGTTATAGCACGACGAGCG | 6.54 | 4.19 | 0.232 | 3.64 | -0.109 | 5.59 | 6.23 | 5.68 | 2.34 | 4.25 | 1.87 | 3.65 | 0.599 | -0.0554 | 3.5 | 4.4 | 0.143 | 5.63 | 0.537 | 4.43
5 | AGAACGAGGGCACGCAGAGTTGATAGCAGAGTAG | 1.14 | 0.811 | -0.396 | 0.439 | -0.647 | 2.54 | 2.51 | 2.28 | 0.386 | 1.35 | 4.1 | 4.09 | 0.653 | 0.16 | 0.313 | 1.55 | 0.0867 | 1.22 | -0.379 | 2.92
6 | ATCTCTAGGTAAAAGTTCACTGAATCCCGAGGAT | 1.74 | 2.79 | 2.51 | 1.79 | 1.07 | 4.85 | 8.64 | 8.64 | 7.7 | 9.26 | 2.27 | 4.44 | 1.42 | 1.19 | 1.29 | 3.44 | 2.38 | 2.99 | 1.08 | 2.97
7 | CGAACTAAGTCAGAACAGGACAGTGAAGGATGAT | -0.105 | -0.427 | 0.0634 | -0.842 | -0.576 | -0.444 | 0.514 | -0.265 | 0.171 | -0.00279 | 0.607 | 0.0567 | 0.659 | 0.276 | 0.404 | -0.17 | 0.204 | 0.137 | 0.452 | -0.103
8 | ACTCGGAGGACAAAGGTCAGAGCCACGCCAGTGA | 4.39 | 4.56 | 1.53 | 3.52 | 0.161 | 5.36 | 8.4 | 7.54 | 6.19 | 8.08 | 0.449 | 3.88 | 0.243 | 0.0578 | 3.83 | 4.03 | 0.202 | 5.5 | 1.68 | 4.73
9 | CGTCCAAGGTCATAGGAGGTCAGTGTAGACAGAT | 7.58 | 7.26 | 4.98 | 6.27 | 1.28 | 5.83 | 5.64 | 5.77 | 2.31 | 4.68 | 3.65 | 4.6 | 0.558 | 0.275 | 4.52 | 6.7 | 3.78 | 6.16 | 1.57 | 5.32
10 | GATACAGGTTCAAGGCCAGAGTACGCGTATTGAT | 1.85 | 1.7 | 0.305 | 1.41 | -0.271 | 2.72 | 1.43 | 1.64 | 0.208 | 1.19 | -0.252 | 0.582 | -0.175 | -0.432 | 1.38 | 1.9 | 0.971 | 1.61 | 0.647 | 1.79
11 | CCTACCGGGCCAAAGGTCATTGATTCCAATGCTC | 4.82 | 5.29 | 3.7 | 4.97 | 0.797 | 5.89 | 9.76 | 9.09 | 7.65 | 9.83 | 0.996 | 4.7 | -0.596 | -1.68 | 3.08 | 5.32 | 1.52 | 6.45 | 0.836 | 4.35
12 | GCTGCTAGGGCAGGTTGGTCAGCTAACGGGTACG | -0.531 | -0.752 | -0.652 | -1.01 | -0.94 | -0.594 | -0.438 | -0.678 | -1.11 | -1.1 | 0.814 | 0.109 | -1.41 | -2.26 | -0.535 | -0.732 | -0.597 | -0.985 | -1.07 | 1.16
13 | CGTCAAAGTTCGACTAAGGTAACGTAAAGCACGC | 1.87 | 1.33 | 0.0441 | 1.16 | 0.121 | 1.88 | 1.33 | 2.15 | 0.439 | 1.37 | 0.0158 | 0.996 | -0.0779 | -0.2 | 1 | 2.49 | 0.543 | 1.92 | 0.582 | 2.49
14 | CCTCGGAGGACAGAAAGTCAGAGCTGTCCGCTTT | -0.421 | -0.464 | -0.45 | -1.05 | -0.903 | -0.745 | -0.796 | -0.982 | -1.28 | -1.14 | -0.616 | -1.05 | -1.75 | -1.4 | -0.952 | -0.859 | -0.619 | -0.54 | -0.769 | 0.221
